In PubChem BioAssay (NCATS):
Inconclusive results are not listed. The source made the active and inactive calls. Calls follow the shape of the dose curve; as a rule, active = well fitted inhibition curve with a large enough effect; inconclusive = small, poorly fitted or top-dose-only effect; inactive = flat fitted curve, though single readings scatter. Where a SMILES comes first, the peptide text is derived from it. Bridges are numbered along the chain shown (N, C = ends). [ ]: non-standard residue; d: D form. hArg = N=C(N)NCCCC[C@H](N)C(=O)O; Mpa = O=C(O)CCS

Legend:
Assay in all cases: qHTS profiling for inhibitors of Plasmodium falciparum proliferation (AID 504749); also: nearly all actives have a fitted effect of over 60% in size
Conditions in all cases: P. falciparum in erythrocytes, SYBR Green DNA, 72 h; series mostly up to 28.7 µM
CP297 = system: CP297
Procedure, shortened: (§1)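 P. falciparum-infected erythrocytes (0.3% parasitemia, 2.5% hematocrit final) were exposed to compounds for 72 h at 37 C in 5% CO2, then lysed with SYBR Green buffer overnight at room temperature; parasite DNA fluorescence was normalized to artemisinin and DMSO controls.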

CP305 = system: CP305
Procedure, shortened: as §1

CP315 = system: CP315
Procedure, shortened: as §1

CP325 = system: CP325
Procedure, shortened: as §1

CP329 = system: CP329
Procedure, shortened: as §1

CP335 = system: CP335
Procedure, shortened: as §1

DFO2036 = system: DFO2036
Procedure, shortened: as §1

DIV14 = system: DIV14
Procedure, shortened: as §1

DIV17 = system: DIV17
Procedure, shortened: as §1

DIV30 = system: DIV30
Procedure, shortened: as §1

Dd2 = system: Dd2
Procedure, shortened: as §1

ECU = system: ECU
Procedure, shortened: as §1

FAB9 = system: FAB9
Procedure, shortened: as §1

GB4 = system: GB4
Procedure, shortened: as §1

HB3 = system: HB3
Procedure, shortened: as §1

ICS = system: ICS
Procedure, shortened: as §1

JCK = system: JCK
Procedure, shortened: as §1

N140 = system: N140
Procedure, shortened: as §1

P93_24 = system: P93_24
Procedure, shortened: as §1

P94_40 = system: P94_40
Procedure, shortened: as §1

Measured: Potency

C[C@@H](N)C(=O)O
inactive: all assays above

CCCC(O)C(CC)CO (centres undefined)
inactive: all assays above

O=C(NCN1CCOCC1)c1cnccn1
inactive: all assays above

O=C1c2cccc(O)c2C(=O)c2c(O)cccc21
inactive: all assays above

NNC(=O)CP(=O)(c1ccccc1)c1ccccc1
inactive: all assays above

O=C(O)CNC(=O)c1ccccc1I
inactive: all assays above

O=C(CCBr)N1CCN(C(=O)CCBr)CC1
inactive: all assays above

O=C(CN1CCNCC1)NC1CCCCC1
inactive: all assays above

CC(=O)Nc1cccc(O)c1
inactive: all assays above

Cc1cc(=O)[nH]c(=S)[nH]1
inactive: all assays above

CN1C(C)(C)CCCC1(C)C
inactive: all assays above

O=C(O)c1ccc(OCCCOc2ccc(C(=O)O)cc2)cc1
inactive: all assays above

CCc1nnc(NS(=O)(=O)c2ccc(N)cc2)s1
inactive: all assays above

O=C(O)Cc1ccc(CCNS(=O)(=O)c2ccc(Cl)cc2)cc1
inactive: all assays above

CC1CCc2cc(F)cc3c(=O)c(C(=O)O)cn1c23 (centres undefined)
inactive: all assays above

CC(C)CCCC(C)CCCC(C)CCCCC(C)CCCC(C)CCCC(C)C (centres undefined)
not listed: P94_40
inactive: all other assays above

CC(C)c1cc2c(cc1S(=O)(=O)O)[C@@]1(C)CCC[C@@](C)(C(=O)O)[C@@H]1CC2
inactive: all assays above

CCN(CC)CCc1nc(-c2ccccc2)no1
inactive: all assays above

CCCCCCCC(=O)OCC(COC(=O)CCCCCCC)OC(=O)CCCCCCC
inactive: all assays above

Cc1c(I)c(=O)n(-c2ccccc2)n1C
inactive: all assays above

Cc1cccc(C)c1NC(=O)CC12CCCN1CCC2
inactive: all assays above

CC(O)CCCCn1c(=O)c2c(ncn2C)n(C)c1=O (centres undefined)
inactive: all assays above

CCc1cccc(CC)c1NC(=O)CN(CC(=O)O)CC(=O)O
inactive: all assays above

C[N+](C)(C)CC[N+]1(C)Cc2c(Cl)c(Cl)c(Cl)c(Cl)c2C1
inactive: all assays above

O=c1[nH]cnc2nc[nH]c12
inactive: all assays above

CC(C)C[C@@H](N)C(=O)O
inactive: all assays above

COc1ccc2cc(CCC(C)=O)ccc2c1
inactive: all assays above

CC(C)(C)C(=O)OCOC(=O)[C@@H]1N2C(=O)[C@@H](NC(=O)[C@H](N)c3ccccc3)[C@H]2SC1(C)C
inactive: all assays above

CC(C(=O)O)c1ccc2c(c1)Cc1cccnc1O2 (centres undefined)
inactive: all assays above

Cc1ccc(S(=O)(=O)NC(=O)NC2CCCCCCC2)cc1
inactive: all assays above

O=C(O)c1ccccc1OP(=O)(O)O
inactive: all assays above

C[C@@H]1CCC[C@H](C)N1
inactive: all assays above

CCCCOC(=O)c1ccc(N)cc1
inactive: all assays above

O=C(O)Cc1cn(-c2ccccc2)nc1-c1ccc(Cl)cc1
inactive: all assays above

Cc1c(C)c2c(c(C)c1OC(=O)c1cccnc1)CC[C@@](C)(CCC[C@H](C)CCC[C@H](C)CCCC(C)C)O2
inactive: all assays above

CCCCCCCC(=O)OCC(O)CO (centres undefined)
inactive: all assays above

CCCCCC(N)=O
inactive: all assays above

CCOC(N)=O
inactive: all assays above

CC(CSC(=O)c1ccccc1)C(=O)N1C[C@@H](Sc2ccccc2)C[C@H]1C(=O)O (some centres undefined)
inactive: all assays above

CCN(CC)CC1CCCCN1CC(=O)N1c2ccccc2C(=O)Nc2cccnc21 (centres undefined)
inactive: all assays above

CN(C(=O)c1c(O)c2ccccc2n(C)c1=O)c1ccccc1
inactive: all assays above

NS(=O)(=O)c1cc2c(cc1C(F)(F)F)NCNS2(=O)=O
inactive: all assays above

CCOC(=O)[C@H](CCc1ccccc1)N[C@@H](C)C(=O)N1CCC[C@H]1C(=O)O
inactive: all assays above

CN/C(=C\[N+](=O)[O-])NCCSCc1csc(CN(C)C)n1
inactive: all assays above

NC(=O)[C@@H]1CSSCCC(=O)N[C@@H](CCCCN=C(N)N)C(=O)NCC(=O)N[C@@H](CC(=O)O)C(=O)N[C@@H](Cc2c[nH]c3ccccc23)C(=O)N2CCC[C@H]2C(=O)N1 ([Mpa][hArg]GDWPC-NH2; disulfide 1-7)
inactive: all assays above

NC(N)=NS(=O)(=O)c1ccc(N)cc1
inactive: all assays above

O[C@@H]1CO[C@H]2[C@@H]1OC[C@@H]2O
inactive: all assays above

Cn1c(=O)c2c(ncn2CCO)n(C)c1=O
inactive: all assays above

O=C(O)CCCc1ccccc1
inactive: all assays above

NS(=O)(=O)c1cc(-c2nn[nH]n2)c(NCc2cccs2)cc1Cl
inactive: all assays above

C[C@@H]1O[C@@H](OC[C@H]2O[C@@H](Oc3c(-c4ccc(O)c(O)c4)oc4cc(O)cc(O)c4c3=O)[C@H](O)[C@@H](O)[C@@H]2O)[C@H](O)[C@H](O)[C@H]1O
inactive: all assays above

CCCCCCCCCCCCCCCCN
inactive: all assays above

NS(=O)(=O)c1ccc(NC(=O)CCC(=O)O)cc1
inactive: all assays above

Cc1c(C(=O)NCCO)[n+](=O)c2ccccc2n1[O-]
inactive: all assays above

Nc1ccc(S(=O)(=O)c2ccc(N)cc2)cc1
inactive: all assays above

O=C(NCCCN1CCOCC1)c1ccc(Cl)cc1
inactive: all assays above

NC(N)=NCCN1CCCCCCC1
inactive: all assays above
